{"source": "the supplement of paper PMC10811239"}
{"system": "LEGO organoid PT (PTEN-/-; TP53-/-)", "assay": "bioluminescence (viable cell) signal fold change after vs before treatment, normalised to DMSO (ratio); higher = more tumour cell growth / less inhibition", "details": "10 µM; treatment time 6 days", "procedure": "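Luc2-labelled iPSC-derived glioblastoma-like organoids (LEGOs, genotypes PT = PTEN-/-;TP53-/-, PTCC = plus CDKN2A/B-/-, PTN = plus NF1-/-) were treated with 10 uM drug for 6 days (applied every other day) at 37 C. Bioluminescence imaging was done before treatment and 2 days after the last dose. BLI signals were normalised to the DMSO control on the same day and then to the pre-treatment signal (N=3).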"}
{"smiles": "CC(C)CN(C[C@@H](O)[C@H](Cc1ccccc1)NC(=O)O[C@H]1CCOC1)S(=O)(=O)c1ccc(N)cc1", "note": "[Amprenavir]", "bioluminescence": 0.802}
{"smiles": "NC(=O)OCC(COC(N)=O)c1ccccc1", "note": "[Felbamate]", "bioluminescence": 0.699}
{"smiles": "CS(=O)(=O)c1ccc(C(=O)Nc2ccc(Cl)c(-c3ccccn3)c2)c(Cl)c1", "note": "[Vismodegib]", "bioluminescence": 0.63}
{"smiles": "Cc1cc(C)nc(NS(=O)(=O)c2ccc(N)cc2)n1", "note": "[Sulfamethazine]", "bioluminescence": 0.814}
{"smiles": "NS(=O)(=O)c1cc2c(cc1Cl)N=CNS2(=O)=O", "note": "[Chlorothiazide]", "bioluminescence": 0.96}
{"smiles": "C[C@]12C=CC(=O)C=C1CC[C@@H]1[C@@H]2[C@@H](O)C[C@@]2(C)[C@H]1CC[C@]2(O)C(=O)CO", "note": "[Prednisolone]", "bioluminescence": 0.904}
{"smiles": "CCCN(CCC)S(=O)(=O)c1ccc(C(=O)O)cc1", "note": "[Probenecid]", "bioluminescence": 3.62}
{"smiles": "CO/N=C(\\C(=O)N[C@@H]1C(=O)N2C(C(=O)[O-])=C(CSc3nc(=O)c([O-])nn3C)CS[C@H]12)c1csc(N)n1.CO/N=C(\\C(=O)N[C@@H]1C(=O)N2C(C(=O)[O-])=C(CSc3nc(=O)c([O-])nn3C)CS[C@H]12)c1csc(N)n1.O.O.O.O.O.O.O.[Na+].[Na+].[Na+].[Na+]", "note": "[Ceftriaxone sodium]", "bioluminescence": 0.964}
{"smiles": "Cc1[nH]c(=O)c(C#N)cc1-c1ccncc1", "note": "[Milrinone]", "bioluminescence": 1.11}
{"smiles": "COc1c(N2CCNC(C)C2)c(F)cc2c(=O)c(C(=O)O)cn(C3CC3)c12", "note": "(stereo not given) [Gatifloxacin]", "bioluminescence": 1.66}
{"smiles": "NCCS(=O)(=O)O", "note": "[Taurine]", "bioluminescence": 1.84}
{"smiles": "CCCNS(=O)(=O)Nc1ncnc(OCCOc2ncc(Br)cn2)c1-c1ccc(Br)cc1", "note": "[Macitentan]", "bioluminescence": 1.16}
{"smiles": "CS(=O)(=O)c1ccc(C2=C(c3ccccc3)C(=O)OC2)cc1", "note": "[Rofecoxib]", "bioluminescence": 1.25}
{"smiles": "O=C(NC1CCN(CCCCC2(C(=O)NCC(F)(F)F)c3ccccc3-c3ccccc32)CC1)c1ccccc1-c1ccc(C(F)(F)F)cc1", "note": "[Lomitapide]", "bioluminescence": 0.0143}
{"smiles": "NC(=O)c1cnccn1", "note": "[Pyrazinamide]", "bioluminescence": 0.603}
{"smiles": "CCn1c(=O)c2c(nc(/C=C/c3ccc(OC)c(OC)c3)n2C)n(CC)c1=O", "note": "[Istradefylline]", "bioluminescence": 0.737}
{"smiles": "CNCCCN1c2ccccc2CCc2ccccc21.Cl", "note": "[Desipramine hydrochloride]", "bioluminescence": 0.858}
{"smiles": "CCCN[C@H]1CCc2nc(N)sc2C1.Cl.Cl.O", "note": "[Pramipexole 2HCl Monohydrate]", "bioluminescence": 1.35}
{"smiles": "C=CC(=O)N1CCC[C@@H](n2nc(-c3ccc(Oc4ccccc4)cc3)c3c(N)ncnc32)C1", "note": "[Ibrutinib]", "bioluminescence": 0.73}
{"smiles": "CCC(CC)O[C@@H]1C=C(C(=O)O)C[C@H](N)[C@H]1NC(C)=O", "note": "[Oseltamivir acid]", "bioluminescence": 0.803}
{"smiles": "Cc1ccc(C(=O)c2cc(O)c(O)c([N+](=O)[O-])c2)cc1", "note": "[Tolcapone]", "bioluminescence": 1.1}
{"smiles": "CN(C)C(=N)NC(=N)N.Cl", "note": "[Metformin hydrochloride]", "bioluminescence": 2.55}
{"smiles": "CC(C)(Sc1cc(C(C)(C)C)c(O)c(C(C)(C)C)c1)Sc1cc(C(C)(C)C)c(O)c(C(C)(C)C)c1", "note": "[Probucol]", "bioluminescence": 0.49}
{"smiles": "CC(=O)Oc1ccccc1C(=O)O", "note": "[Aspirin]", "bioluminescence": 0.997}
{"smiles": "CC(C)(S)[C@@H](N)C(=O)O", "note": "[d-penicillamin]", "bioluminescence": 0.964}
{"smiles": "CC[C@@H]1/C=C(\\C)C[C@H](C)C[C@H](OC)[C@H]2O[C@@](O)(C(=O)C(=O)N3CCCC[C@H]3C(=O)O[C@H](/C(C)=C/[C@@H]3CC[C@H](Cl)[C@H](OC)C3)[C@H](C)[C@@H](O)CC1=O)[C@H](C)C[C@@H]2OC", "note": "[Pimecrolimus]", "bioluminescence": 1.29}
{"smiles": "CN(C)CC(c1ccc(O)cc1)C1(O)CCCCC1.O=C(O)CCC(=O)O", "note": "(stereo not given) [Desvenlafaxine succinate hydrate]", "bioluminescence": 1.67}
{"smiles": "CC(CN(C)C)CN1c2ccccc2CCc2ccccc21.O=C(O)/C=C\\C(=O)O", "note": "(stereo not given) [Trimipramine maleate]", "bioluminescence": 0.503}
{"smiles": "Cc1cn([C@H]2C=C[C@@H](CO)O2)c(=O)[nH]c1=O", "note": "[Stavudine]", "bioluminescence": 3.29}
{"smiles": "CC[C@@]1(O)C(=O)OCc2c1cc1n(c2=O)Cc2cc3c(CN(C)C)c(O)ccc3nc2-1.Cl", "note": "[Topotecan hydrochloride]", "bioluminescence": 1.39}
{"smiles": "Cl.O.O=C1Cc2cc(CCN3CCN(c4nsc5ccccc45)CC3)c(Cl)cc2N1", "note": "[Ziprasidone hydrochloride monohydrate]", "bioluminescence": 0.909}
{"smiles": "Cc1cc2c(s1)Nc1ccccc1N=C2N1CCN(C)CC1", "note": "[Olanzapine]", "bioluminescence": 1.17}
{"smiles": "CCOC(=O)OC(C)OC(=O)[C@@H]1N2C(=O)[C@@H](NC(=O)[C@H](N)c3ccccc3)[C@H]2SC1(C)C.Cl", "note": "(stereo not given in full) [Bacampicillin hydrochloride]", "bioluminescence": 0.788}
{"smiles": "CCCC(CCC)C(=O)O", "note": "[Valproic Acid]", "bioluminescence": 1.01}
{"smiles": "COC(=O)N[C@H](C(=O)N[C@@H](Cc1ccccc1)[C@@H](O)CN(Cc1ccc(-c2ccccn2)cc1)NC(=O)[C@@H](NC(=O)OC)C(C)(C)C)C(C)(C)C.O=S(=O)(O)O", "note": "[Atazanavir sulfate]", "bioluminescence": 1.05}
{"smiles": "O=C(CCCN1CC=C(n2c(=O)[nH]c3ccccc32)CC1)c1ccc(F)cc1", "note": "[Droperidol]", "bioluminescence": 1.37}
{"smiles": "CCCC(CCC)C(=O)[O-].[Na+]", "note": "[Valproic acid sodium salt]", "bioluminescence": 1.11}
{"smiles": "CN(C)CCOC(C)(c1ccccc1)c1ccccn1.O=C(O)CCC(=O)O", "note": "(stereo not given) [Doxylamine succinate]", "bioluminescence": 0.83}
{"smiles": "Cl.CN(C)CC\\C=C1\\c2ccccc2C=Cc2ccccc12", "note": "[Cyclobenzaprine hydrochloride]", "bioluminescence": 0.825}
{"smiles": "CC1=NN(c2ccccc2)C(=O)C1", "note": "[Edaravone]", "bioluminescence": 0.893}
